Reference: the supplement of paper PMC10646978
± gives the standard deviation.

How the values were obtained:
Details in all cases: modulator concentration 10 µM
[1] = system: RAW-Dual (murine macrophage reporter line); assay: NF-kB reporter (SEAP) activity fold change vs agonist alone; higher = enhanced NF-kB activity
Summary of the method: (§1)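 Compound reached 10 μM final in each well by pin transfer, onto RAW-Dual murine macrophage reporter cells seeded at 50 000 per well in 384-well plates. After 1 hour at 37 °C, the cells were stimulated overnight with a PRR agonist. SEAP in the supernatant was read with QUANTI-Blue at 620 nm absorbance for NF-κB, and Lucia luciferase was read with QUANTI-Luc luminescence for IRF. Each signal was turned into fold change against the mean agonist-only control on the same plate, and two replicate plates were averaged with propagated errors.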

[2] = system: RAW-Dual (murine macrophage reporter line); assay: IRF reporter (Lucia luciferase) activity fold change vs agonist alone; higher = enhanced IRF activity
Summary of the method: as §1

[3] = system: RAW-Dual (murine macrophage reporter line); assay: viability score (confluency relative to resting cells, overnight) (fraction); higher = more viable, active = viable (0.7 or more)
Summary of the method: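 RAW-Dual macrophages in 384-well plates were treated overnight with compound at 10 μM final. IncuCyte imaging recorded confluency, and IncuCyte software built two confluency masks across every imaged well. The viability score expresses confluency relative to resting cells and was judged against a cutoff, which a compound met only if both masks exceeded 70% of resting cells.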

[4] = agonist: CpG ODN 1826 0.5 ug/mL

| SMILES | NF-kB reporter [1, 4] | NF-kB reporter ([1]; agonist: LPS 0.1 ug/mL) | NF-kB reporter ([1]; agonist: MPLA […]) | IRF reporter ([2]; agonist: 3'3'-cGAMP 10 ug/mL) | IRF reporter ([2]; agonist: LPS 0.1 ug/mL) | IRF reporter ([2]; agonist: MPLA […]) | viability score [3] |
| --- | --- | --- | --- | --- | --- | --- | --- |
| O=c1[nH]c(=O)n([C@H]2C[C@H](O)[C@@H](CO)O2)cc1F | 1.65 ± 0.14 | 1.02 ± 0.12 | 1.11 ± 0.028 | 0.75 ± 0.042 | 0.923 ± 0.083 | 0.863 ± 0.067 | 0.669 (inactive) |
| CC(C)c1noc(CN2CCC(n3nc(C(F)(F)F)n(C)c3=O)CC2)n1 | 0.975 ± 0.13 | 1.11 ± 0.091 | 0.939 ± 0.069 | 0.993 ± 0.05 | 1.08 ± 0.12 | 1.15 ± 0.13 | 1 (active) |
| OCCN1CCN(CCCN2c3ccccc3C=Cc3ccccc32)CC1 [Prestw-1456] | 0.862 ± 0.066 | 1 ± 0.082 | 1.37 ± 0.053 | 0.807 ± 0.029 | 1.06 ± 0.049 | 1.49 ± 0.18 | 0.904 (active) |
| CN1C(CC(=O)c2ccccc2)CCCC1CC(O)c1ccccc1.Cl (configuration not stated) | 0.601 ± 0.16 | 1.01 ± 0.097 | 0.964 ± 0.083 | 0.815 ± 0.041 | 0.996 ± 0.21 | 1.03 ± 0.15 | 0.988 (active) |
| COc1ccc(C2(C#N)CCC(C(=O)O)CC2)cc1OC1CCCC1 (configuration not stated) | 1.37 ± 0.11 | 1.16 ± 0.085 | 1.37 ± 0.16 | 1.05 ± 0.048 | 1.25 ± 0.083 | 1.38 ± 0.12 | 1.02 (active) |
| Br.O=S(=O)(c1ccc(-c2csc(Nc3ccc(Br)cc3)n2)cc1)N1CCCCC1 | 0.859 ± 0.072 | 1.08 ± 0.088 | 0.988 ± 0.034 | 0.938 ± 0.16 | 1.01 ± 0.042 | 0.926 ± 0.11 | 1 (active) |
| CC(=O)N=C1NC(=O)C(=Cc2ccc(C)o2)S1 | 0.92 ± 0.088 | 0.847 ± 0.067 | 0.965 ± 0.026 | 0.817 ± 0.065 | 0.895 ± 0.082 | 0.823 ± 0.083 | 0.995 (active) |
| CC(=O)N1CC(C(=O)Nc2cccc(Br)c2)C1 | 1.11 ± 0.063 | 1.05 ± 0.08 | 0.963 ± 0.031 | 0.932 ± 0.034 | 1.05 ± 0.062 | 0.971 ± 0.11 | 0.998 (active) |
| Cc1nccn1CC1CCc2c(c3ccccc3n2C)C1=O.Cl (configuration not stated) | 0.82 ± 0.2 | 0.909 ± 0.28 | 0.84 ± 0.047 | 0.889 ± 0.051 | 1.19 ± 0.23 | 1.22 ± 0.33 | 0.638 (inactive) |
| CC1=NN(c2ccc(S(N)(=O)=O)cc2)C(=O)C1=Cc1ccc(C)s1 | 1.09 ± 0.074 | 1.08 ± 0.072 | 1.33 ± 0.14 | 0.868 ± 0.033 | 1.86 ± 0.15 | 1.54 ± 0.14 | 0.981 (active) |
| CCOCCOC(=O)C1=C(C)NC2=C(C(=O)CCC2)C1c1coc2ccc(C)cc2c1=O (configuration not stated) | 0.973 ± 0.083 | 0.961 ± 0.12 | 0.993 ± 0.12 | 1.01 ± 0.029 | 1.41 ± 0.14 | 1.18 ± 0.11 | 1.01 (active) |
| COc1ccc(-c2cc(=O)c3c(O)cc(O)cc3o2)cc1O | 1.38 ± 0.11 | 1.15 ± 0.056 | 1.3 ± 0.04 | 0.641 ± 0.036 | 0.426 ± 0.076 | 0.356 ± 0.063 | 0.985 (active) |
| COCCOC(=O)C1=C(C)NC(C)=C(C(=O)OC/C=C/c2ccccc2)C1c1cccc([N+](=O)[O-])c1 (configuration not stated) | 0.743 ± 0.078 | 0.787 ± 0.037 | 0.938 ± 0.09 | 1 ± 0.057 | 1.18 ± 0.088 | 1.17 ± 0.1 | 1.01 (active) |
| COc1ccc(C=C2C(=O)N(c3ccc(C(=O)O)cc3)N=C2C)cc1 | 0.794 ± 0.082 | 0.977 ± 0.072 | 1.02 ± 0.092 | 0.934 ± 0.052 | 1.22 ± 0.099 | 1.21 ± 0.17 | 1.01 (active) |
| Fc1ccc(Nc2nc(NN=Cc3ccccc3Cl)nc(N3CCCCC3)n2)cc1 | 1.02 ± 0.17 | 1.26 ± 0.13 | 1.4 ± 0.31 | 0.992 ± 0.071 | 1.1 ± 0.19 | 1.48 ± 0.24 | 0.961 (active) |
| CCCCC(=O)N(Cc1ccc(-c2ccccc2-c2nnn[nH]2)cc1)[C@H](C(=O)O)C(C)C [Prestw-1735] | 1.14 ± 0.14 | 0.992 ± 0.075 | 1.05 ± 0.029 | 0.687 ± 0.03 | 0.705 ± 0.04 | 0.645 ± 0.071 | 0.998 (active) |
| CNC(=O)c1ccc(Nc2ncc(C(F)(F)F)c(NCc3nccnc3N(C)S(C)(=O)=O)n2)cc1 | 1.25 ± 0.37 | 0.169 ± 0.013 | 2.19 ± 0.34 | 0.0196 ± 0.0024 | 0.0319 ± 0.0037 | 0.0361 ± 0.006 | 0.749 (active) |
| Nc1ccc(O)c(C(=O)O)c1 | 1.08 ± 0.089 | 0.898 ± 0.12 | 1.04 ± 0.022 | 0.956 ± 0.053 | 0.923 ± 0.084 | 1.03 ± 0.13 | 0.989 (active) |
| NC(=O)c1ccccc1O | 1.18 ± 0.28 | 1.01 ± 0.051 | 0.978 ± 0.085 | 0.945 ± 0.032 | 1.23 ± 0.14 | 1.19 ± 0.16 | 0.993 (active) |
| O=C(NCCCO)C(=O)Nc1ccccc1F | 0.815 ± 0.07 | 0.894 ± 0.045 | 1 ± 0.099 | 0.968 ± 0.062 | 1.39 ± 0.08 | 1.46 ± 0.14 | 1 (active) |
| Nc1nc(Cl)nc2c1ncn2[C@H]1C[C@H](O)[C@@H](CO)O1 | 1.91 ± 0.4 | 1.39 ± 0.11 | 1.65 ± 0.12 | 0.723 ± 0.055 | 1.09 ± 0.096 | 1.08 ± 0.22 | 0.244 (inactive) |
| O=S(=O)(C=Cc1ccccc1)NCc1ccccc1 | 0.933 ± 0.15 | 1.03 ± 0.083 | 0.953 ± 0.085 | 1.03 ± 0.028 | 1.28 ± 0.13 | 1.61 ± 0.37 | 0.97 (active) |
| Cn1c(=O)cc(N2CCC[C@@H](N)C2)n(Cc2cc(F)ccc2C#N)c1=O.O=C(O)CCC(=O)O | 0.0816 ± 0.0048 | 0.119 ± 0.014 | 0.376 ± 0.039 | 0.0243 ± 0.0016 | 0.262 ± 0.076 | 0.205 ± 0.069 | 0.128 (inactive) |
| Cc1cc(NC(=O)CC(C)C)ccc1N1CCCCC1=O | 1.03 ± 0.097 | 1.03 ± 0.085 | 0.936 ± 0.11 | 1 ± 0.065 | 1.23 ± 0.11 | 1.14 ± 0.32 | 1.01 (active) |
| CC(NC(=O)COc1ccc(C=NNC(=O)c2ccccc2O)cc1)c1ccccc1 (configuration not stated) | 1.05 ± 0.13 | 1.03 ± 0.065 | 1.02 ± 0.061 | 0.985 ± 0.028 | 1.63 ± 0.23 | 1.2 ± 0.1 | 1.01 (active) |
| CCCCSc1nnc2c(n1)OC(c1cccc(O)c1)Nc1ccc(Br)cc1-2 (configuration not stated) | 0.765 ± 0.063 | 0.954 ± 0.073 | 0.996 ± 0.14 | 0.644 ± 0.031 | 0.931 ± 0.065 | 0.866 ± 0.075 | 1.02 (active) |
